The values that follow come from PubChem BioAssay.

Results with a measured potency or affinity are listed apart. Inconclusive results are not listed. Calls of active or inactive are those of the source.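 How the source made its calls, unless noted: active means fitted half-maximal concentration for viability loss no higher than twice the top valid dose, in every repeat run; inconclusive means repeat runs disagree, flat partial loss, or poor curve fit; inactive means the rest.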

The nature of the first test: cytotoxicity in PAX8-dependent RMG-1 cells, dose response, cell-based, cherry-pick (AID 687029;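 active means signal drop whose fitted half-maximal concentration is at most twice the top valid dose, in every test run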;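 further: cells exposed to compound for 96 hours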). Particulars: RMG-1 viability, CellTiterGlo ATP luminescence, 96 h; series mostly up to 35 µM. In general terms: ATP-based viability assays read luminescence as a measure of living cells.
In the case of `COc1ccccc1N1CCN(Cc2cc(Br)c(O)c3ncccc23)CC1`, the molecule was classed as inactive.
In the case of `Oc1ccc(/C=N\Nc2cc(N3CCOCC3)nc(N3CCOCC3)n2)c(O)c1`, the call was inactive.
With `O=C1C=CC(=O)c2c(O)c(N3CCN(CCOCCO)CC3)c(Br)c(O)c21`, the call was inactive.
As for `CCN(c1nc(N)c(C(=O)N=C(N)N)nc1Cl)C(C)C`, the outcome was inactive.
On the same count and under the same terms, the value for `Cc1ccc(C)c(N2CCN(C(=O)CCCCCn3c(=S)[nH]c4ccc(N5CCOCC5)cc4c3=O)CC2)c1` was “inactive”; that for `CCc1ccc(CNC(=O)C2CCCN(c3nnc(C)c4c(C)n(-c5ccccc5)nc34)C2)cc1` (stereo not drawn) was “inactive”; that for `C[C@@H](NC(=O)c1nc[nH]c1C(=O)N[C@@H](Cc1ccccc1)C(=O)OC(C)(C)C)c1ccccc1` was “inactive”.
In the case of `O=C(N/N=C/c1ccc(O)cc1)c1[nH]c2ccc(Br)cc2c1-c1ccccc1`, the outcome was inactive.
With `COc1ccc(O)c(/C=N/NC(=O)c2ccc(N3CCCC3=O)cc2)c1`, the molecule was called inactive.
On the same count and under the same terms, the value for `C#CCN(C[C@@H]1[C@@H](OC(=O)NCCCCCC)[C@@H](OC(=O)NCCCCCC)Cn2c(=O)ccc(=O)n21)S(=O)(=O)c1ccc(C)cc1` was “inactive”; that for `FC(F)(F)c1nnc2c(Sc3ccccc3)nc3ccc(Cl)cc3n12` was “inactive”.
Turning to `C#CCN(C[C@H]1[C@H](OC(=O)Nc2c(C)noc2C)[C@H](OC(=O)Nc2c(C)noc2C)C[C@@H](C(=O)OC)[C@H]1C(=O)OC)S(=O)(=O)c1ccc(C)cc1`, the outcome was inactive.
On to `COC(=O)C12OCC34C(CC5C(C)=C(O)C(=O)CC5(C)C3C(O)C1O)OC(=O)C(OC(=O)C=C(C)C)C24` (stereo not drawn), for which the molecule was classed as inactive.
Regarding `O=C(Nc1nc(-c2cccs2)c(-c2cccs2)s1)C1(c2ccccc2)CC1`, the result was inactive.
On the same count and under the same terms, the value for `CCO[C@H]1OC(C(=O)N2CCN(Cc3ccccc3)CC2)=C[C@@H](c2ccc(C(F)(F)F)cc2)[C@@H]1CCCO` was “inactive”; that for `COc1ccc(-c2cc(-c3ccccc3)c(C#N)c(S(C)(=O)=O)n2)cc1` was “inactive”; that for `O=C(CN1C(=O)c2ccccc2S1(=O)=O)N1CCc2ccccc21` was “inactive”.
Regarding `Cc1ccc(-c2cn3cc(C)ccc3n2)cc1`, the molecule was classed as inactive.
Consider `CC(=O)OC(C)(C)/C=C/C(=O)[C@](C)(O)C1[C@H](O)C[C@@]2(C)C3CC=C4C(C=C(O[C@@H]5O[C@H](CO)[C@@H](O)[C@H](O)[C@H]5O)C(=O)C4(C)C)[C@]3(C)C(=O)C[C@]12C` (stereo partly drawn), for which the call was inactive.
For `CCSc1ccc(-c2cc(NC=O)c3ncc(-c4cccc(C(=O)NCCN(C)C)c4)n3c2)cc1`, the molecule was called inactive.
For the molecule `O=C(O)c1ccc(N/N=C/c2ccc3nccnc3c2)cc1`, the call was inactive.
The same measure, in the same setting: the value for `COc1ccccc1C#Cc1ccc([C@H]2[C@@H](CO)N(C(=O)C3CCCCC3)[C@H]2C#N)cc1` was “inactive”.
Turning to `CCN(CC)CC(C)(C)C(=O)/C=C/c1ccc(/C=C/C(=O)C(C)(C)CN(CC)CC)cc1`, the molecule was called inactive.
With `COc1ccc(S(=O)(=O)Nc2ccc3c(c2)C(=O)N([C@H](C)CO)C[C@H](C)[C@@H](CN(C)S(=O)(=O)c2ccc(C)cc2)OCCCC[C@H](C)O3)cc1`, the molecule was classed as inactive.
On the same count and under the same terms, the value for `CN(C)CCOc1ccc2c(c1)C(=O)C(=Cc1ncc([N+](=O)[O-])n1C)C2` was “inactive”; that for `C=C1C2(C(=O)Nc3ccc(SC(F)F)cc3)CCC(C2)C1(C)C` (stereo not drawn) was “inactive”; that for `CCCN(CCC)Cc1c(C(=O)N/N=C/C(C)=C\c2ccco2)nnn1-c1nonc1N` was “inactive”.
Turning to `O=C(CCCN1C(=O)/C(=C/c2cccc(Br)c2)SC1=S)Nc1cccnc1`, the outcome was inactive.
As to `Cc1ccc(S(=O)(=O)N2CCCCC2)cc1NC(=O)Cc1c[nH]c2ccccc12`, the molecule was classed as inactive.
With `COc1ccc(-c2ccc3c(c2)[C@H]2[C@H](CCN2S(=O)(=O)c2ccc(OC)cc2)[C@H](CO)N3C)cc1`, the result was inactive.
For the molecule `CC(C)=CCC/C(C)=C/CNC(=O)C[C@H]1C[C@H](C(=O)N2CCOCC2)[C@@]2(C)c3[nH]c4ccc(Cl)cc4c3CCN2C1=O`, the call was inactive.
For `C=C1C(=O)O[C@@H]2[C@H]1CC[C@H](C)[C@]1(O)CCC(=O)[C@@]21C`, the call was inactive.
In the case of `O=C(Nc1cccc(Cl)c1)Nc1csc([N+](=O)[O-])c1`, the outcome was inactive.
Same read-out and setting: the value for `CCc1ccc2[nH]c3nc(N/N=C/c4ccc(O)cc4O)nnc3c2c1` was “inactive”.
As to `O=C(NCc1cccnc1)/C(=C\c1ccc(-c2ccc(Cl)c(Cl)c2)o1)S(=O)(=O)c1ccccc1`, the outcome was inactive.
Consider `O=C(NCC1CCCO1)C(=Cc1cccc([N+](=O)[O-])c1)C(=O)NCC1CCCO1` (stereo not drawn), for which the molecule was classed as inactive.
In the case of `C=C(C)C(=O)OC1(C(F)(F)F)Oc2cc(C)ccc2NC1=O` (stereo not drawn), the molecule was called inactive.
With `C[C@H](O)C#Cc1ccc2c(c1)O[C@H](CN(C)Cc1ccc(-c3ccccc3)cc1)[C@@H](C)CN([C@@H](C)CO)S2(=O)=O`, the molecule was called inactive.
Still for that read-out and setting: the value for `O=C(O)c1cccc(N/N=C/c2cccs2)c1` was “inactive”.

The nature of the next test: cytotoxicity in IOSE-T80 ovarian epithelial cells, dose response, selectivity assay for PAX8 inhibitor project, cell-based, cherry-pick (AID 687032).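 Further: cells exposed to compound for 96 h before reading.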 Particulars: CellTiterGlo ATP luminescence, 96 h; series mostly up to 35 µM.
Consider `COc1ccccc1N1CCN(Cc2cc(Br)c(O)c3ncccc23)CC1`, for which the molecule was classed as inactive.
`Oc1ccc(/C=N\Nc2cc(N3CCOCC3)nc(N3CCOCC3)n2)c(O)c1`: the molecule was called inactive.
In the case of `O=C1C=CC(=O)c2c(O)c(N3CCN(CCOCCO)CC3)c(Br)c(O)c21`, the molecule was classed as inactive.
`CCN(c1nc(N)c(C(=O)N=C(N)N)nc1Cl)C(C)C`: the molecule was called inactive.
Same read-out and setting: the value for `Cc1ccc(C)c(N2CCN(C(=O)CCCCCn3c(=S)[nH]c4ccc(N5CCOCC5)cc4c3=O)CC2)c1` was “inactive”; that for `CCc1ccc(CNC(=O)C2CCCN(c3nnc(C)c4c(C)n(-c5ccccc5)nc34)C2)cc1` (stereo not drawn) was “inactive”.
Turning to `C[C@@H](NC(=O)c1nc[nH]c1C(=O)N[C@@H](Cc1ccccc1)C(=O)OC(C)(C)C)c1ccccc1`, the outcome was inactive.
Turning to `O=C(N/N=C/c1ccc(O)cc1)c1[nH]c2ccc(Br)cc2c1-c1ccccc1`, the result was inactive.
As to `COc1ccc(O)c(/C=N/NC(=O)c2ccc(N3CCCC3=O)cc2)c1`, the outcome was inactive.
In the case of `C#CCN(C[C@@H]1[C@@H](OC(=O)NCCCCCC)[C@@H](OC(=O)NCCCCCC)Cn2c(=O)ccc(=O)n21)S(=O)(=O)c1ccc(C)cc1`, the result was inactive.
Consider `FC(F)(F)c1nnc2c(Sc3ccccc3)nc3ccc(Cl)cc3n12`, for which the molecule was called inactive.
`C#CCN(C[C@H]1[C@H](OC(=O)Nc2c(C)noc2C)[C@H](OC(=O)Nc2c(C)noc2C)C[C@@H](C(=O)OC)[C@H]1C(=O)OC)S(=O)(=O)c1ccc(C)cc1`: the result was inactive.
In the case of `COC(=O)C12OCC34C(CC5C(C)=C(O)C(=O)CC5(C)C3C(O)C1O)OC(=O)C(OC(=O)C=C(C)C)C24` (stereo not drawn), the outcome was inactive.
For the molecule `O=C(Nc1nc(-c2cccs2)c(-c2cccs2)s1)C1(c2ccccc2)CC1`, the call was inactive.
As to `CCO[C@H]1OC(C(=O)N2CCN(Cc3ccccc3)CC2)=C[C@@H](c2ccc(C(F)(F)F)cc2)[C@@H]1CCCO`, the call was inactive.
Take `COc1ccc(-c2cc(-c3ccccc3)c(C#N)c(S(C)(=O)=O)n2)cc1`: the molecule was classed as inactive.
Consider `O=C(CN1C(=O)c2ccccc2S1(=O)=O)N1CCc2ccccc21`, for which the outcome was inactive.
In the case of `Cc1ccc(-c2cn3cc(C)ccc3n2)cc1`, the molecule was classed as inactive.
Regarding `CC(=O)OC(C)(C)/C=C/C(=O)[C@](C)(O)C1[C@H](O)C[C@@]2(C)C3CC=C4C(C=C(O[C@@H]5O[C@H](CO)[C@@H](O)[C@H](O)[C@H]5O)C(=O)C4(C)C)[C@]3(C)C(=O)C[C@]12C` (stereo partly drawn), the molecule was called inactive.
For `CCSc1ccc(-c2cc(NC=O)c3ncc(-c4cccc(C(=O)NCCN(C)C)c4)n3c2)cc1`, the molecule was called inactive.
In the case of `O=C(O)c1ccc(N/N=C/c2ccc3nccnc3c2)cc1`, the call was inactive.
Consider `COc1ccccc1C#Cc1ccc([C@H]2[C@@H](CO)N(C(=O)C3CCCCC3)[C@H]2C#N)cc1`, for which the molecule was classed as inactive.
Take `CCN(CC)CC(C)(C)C(=O)/C=C/c1ccc(/C=C/C(=O)C(C)(C)CN(CC)CC)cc1`: the outcome was inactive.
On to `COc1ccc(S(=O)(=O)Nc2ccc3c(c2)C(=O)N([C@H](C)CO)C[C@H](C)[C@@H](CN(C)S(=O)(=O)c2ccc(C)cc2)OCCCC[C@H](C)O3)cc1`, for which the outcome was inactive.
`CN(C)CCOc1ccc2c(c1)C(=O)C(=Cc1ncc([N+](=O)[O-])n1C)C2`: the outcome was inactive.
On to `C=C1C2(C(=O)Nc3ccc(SC(F)F)cc3)CCC(C2)C1(C)C` (stereo not drawn), for which the outcome was inactive.
Regarding `CCCN(CCC)Cc1c(C(=O)N/N=C/C(C)=C\c2ccco2)nnn1-c1nonc1N`, the result was inactive.
Still for that read-out and setting: the value for `O=C(CCCN1C(=O)/C(=C/c2cccc(Br)c2)SC1=S)Nc1cccnc1` was “inactive”; that for `Cc1ccc(S(=O)(=O)N2CCCCC2)cc1NC(=O)Cc1c[nH]c2ccccc12` was “inactive”; that for `COc1ccc(-c2ccc3c(c2)[C@H]2[C@H](CCN2S(=O)(=O)c2ccc(OC)cc2)[C@H](CO)N3C)cc1` was “inactive”.
As to `CC(C)=CCC/C(C)=C/CNC(=O)C[C@H]1C[C@H](C(=O)N2CCOCC2)[C@@]2(C)c3[nH]c4ccc(Cl)cc4c3CCN2C1=O`, the result was inactive.
Regarding `C=C1C(=O)O[C@@H]2[C@H]1CC[C@H](C)[C@]1(O)CCC(=O)[C@@]21C`, the call was inactive.
On the same count and under the same terms, the value for `O=C(Nc1cccc(Cl)c1)Nc1csc([N+](=O)[O-])c1` was “inactive”.
In the case of `CCc1ccc2[nH]c3nc(N/N=C/c4ccc(O)cc4O)nnc3c2c1`, the molecule was classed as inactive.
Regarding `O=C(NCc1cccnc1)/C(=C\c1ccc(-c2ccc(Cl)c(Cl)c2)o1)S(=O)(=O)c1ccccc1`, the molecule was called inactive.
Regarding `O=C(NCC1CCCO1)C(=Cc1cccc([N+](=O)[O-])c1)C(=O)NCC1CCCO1` (stereo not drawn), the molecule was classed as inactive.
For `C=C(C)C(=O)OC1(C(F)(F)F)Oc2cc(C)ccc2NC1=O` (stereo not drawn), the molecule was classed as inactive.
Consider `C[C@H](O)C#Cc1ccc2c(c1)O[C@H](CN(C)Cc1ccc(-c3ccccc3)cc1)[C@@H](C)CN([C@@H](C)CO)S2(=O)=O`, for which the result was inactive.
Consider `O=C(O)c1cccc(N/N=C/c2cccs2)c1`, for which the molecule was called inactive.
